TEAD-YAP block: TEAD-YAP interaction inhibition. HEK-TIYL cells, TEAD-Gal4/YAP UAS-luciferase luminescence. 640,000 tested, 1.4% active. inhibition, % at 9.12 µM. AID 1259422; in the data active = inhibition above about 32%
GPR151 ag: activators of human GPR151. Q8TDV0. PathHunter beta-arrestin GPR151 cells, luminescence. activation, % at 11.2 µM. 650,000 tested, 1% active; in the data active = activation above about 4.9%
MITF primary: human MITF inhibition, primary screen. O75030. AlphaScreen MITF homodimerization, bead proximity signal. inhibition, % at 2.6 µM. 650,000 tested, 0.91% active. AID 1259374; in the data active = inhibition above about 50%
Target sequence (O75030 whole entry, looked up): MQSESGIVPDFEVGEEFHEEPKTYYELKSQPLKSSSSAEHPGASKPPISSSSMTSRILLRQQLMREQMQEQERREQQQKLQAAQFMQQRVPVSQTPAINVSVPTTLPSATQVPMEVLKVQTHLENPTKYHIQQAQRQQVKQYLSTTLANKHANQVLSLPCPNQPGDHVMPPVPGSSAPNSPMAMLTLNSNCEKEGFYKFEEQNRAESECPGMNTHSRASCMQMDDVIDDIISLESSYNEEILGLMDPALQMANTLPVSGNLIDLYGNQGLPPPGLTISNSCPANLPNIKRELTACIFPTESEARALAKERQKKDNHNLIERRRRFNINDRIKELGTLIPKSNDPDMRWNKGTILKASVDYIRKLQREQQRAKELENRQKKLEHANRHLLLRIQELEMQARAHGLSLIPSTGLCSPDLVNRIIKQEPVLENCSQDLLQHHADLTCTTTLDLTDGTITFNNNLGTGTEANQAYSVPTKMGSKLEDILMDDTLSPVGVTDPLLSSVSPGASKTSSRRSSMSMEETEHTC
FBW7 act: human FBW7 E3 ligase activation, primary screen; normalized activity (activation), % at 26.1 µM; 650,000 tested, 0.13% active; AID 1259310; AlphaScreen FBW7–phospho-cyclin E peptide binding, activator screen; in the data active = normalized activity above about 1.9%;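 also: purified mutant Fbw7 with reduced substrate affinity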
MITF inh conf: confirmation of human MITF inhibitors; shares compounds with MITF primary; AlphaScreen MITF homodimerization, biotin/His-MITF beads; inhibition, % at 2.6 µM; 4,700 tested, 16% active; AID 1259372;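 active = inhibition above a cutoff derived from the DMSO control wells, cut at about 28% in these data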;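 also: inhibitors lower the bead chemiluminescence by keeping MITF from dimerizing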
AS interf ctr: AlphaScreen optical interference, counter-screen | shares compounds with MITF primary | LysRS AlphaScreen counterscreen, signal interference, triplicate | inhibition, % at 2.6 µM | 4,700 tested, 7.6% active | AID 1259376;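 active = inhibition above a cutoff derived from the DMSO control wells, cut at about 30% in these data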
Numbers stand for hits. Most compounds without a hit are left out; they make up all but 3.4% or so of the library.

Screening O=C1C2C(C(=O)N1c1ccc(Br)cc1)N1CCCN1C2c1ccc(F)cc1 (stereo not given) returned TEAD-YAP block inactive, GPR151 ag inactive, MITF primary 65.1, FBW7 act inactive, MITF inh conf inactive and AS interf ctr inactive.
`CCOc1cc(C=O)ccc1OCCCCN1CCN(CC)CC1` gave TEAD-YAP block inactive, GPR151 ag inactive, MITF primary 71, FBW7 act inactive, MITF inh conf inactive and AS interf ctr inactive.
Nc1nc2cc3sc(N)nc3cc2s1 was read as TEAD-YAP block inactive, GPR151 ag inactive, MITF primary inactive and FBW7 act inactive.
`Oc1ccc(/C=N/Nc2nnc3c(n2)[nH]c2ccccc23)cc1` gave TEAD-YAP block inactive, GPR151 ag inactive, MITF primary inactive and FBW7 act inactive.
`CC1CCC2(CC1)NC(=O)N(Cc1ccno1)C2=O` (stereo not given) gave TEAD-YAP block inactive, GPR151 ag inactive, MITF primary inactive and FBW7 act inactive.
COc1ccccc1NC(=O)CSc1nc2cccnc2n1-c1ccccc1OC was read as TEAD-YAP block inactive, GPR151 ag inactive, MITF primary inactive and FBW7 act inactive.
`O=C(N/N=C/c1cc(Br)ccc1F)c1cccs1` gave TEAD-YAP block inactive, GPR151 ag inactive, MITF primary inactive and FBW7 act inactive.
Screening COc1ccc(Oc2nc3ccccn3c(=O)c2/C=C(\C#N)C(=O)N2CCCCC2)cc1 returned TEAD-YAP block inactive, GPR151 ag inactive, MITF primary inactive and FBW7 act inactive.
Screening O=C(O)CCc1ccc(S(=O)(=O)NC2CCCCC2)cc1 returned TEAD-YAP block inactive, GPR151 ag inactive, MITF primary inactive and FBW7 act inactive.
COc1cc(OC)c(OC)cc1CN1CCN(CC2CC=CCC2)CC1 (stereo not given) was read as TEAD-YAP block inactive, GPR151 ag inactive, MITF primary 51, FBW7 act inactive, MITF inh conf inactive and AS interf ctr inactive.
For CCOC(=O)CCCCC(=O)c1[nH]c(=O)[nH]c1C the results were TEAD-YAP block inactive, GPR151 ag inactive, MITF primary 115, FBW7 act inactive, MITF inh conf 118 and AS interf ctr 99.
CC1CCC(N2CCN(CC3CC=CCC3)CC2)CC1 (stereo not given) was read as TEAD-YAP block inactive, GPR151 ag inactive, MITF primary 62, FBW7 act inactive, MITF inh conf inactive and AS interf ctr inactive.
Cc1csc(-c2cc3ccc(OCc4c(F)cccc4Cl)cc3oc2=O)n1 was read as TEAD-YAP block inactive, GPR151 ag inactive, MITF primary inactive and FBW7 act inactive.
CCOC(=O)N1CCN(C(c2ccccn2)c2c(C)[nH]c3ccccc23)CC1 (stereo not given) was read as TEAD-YAP block inactive, GPR151 ag inactive, MITF primary inactive and FBW7 act inactive.
For Cc1ccc(NC(=O)CSc2nc3ccccc3c(=O)n2CCC(=O)NC2CCCCC2)cc1Cl the results were TEAD-YAP block inactive, GPR151 ag inactive, MITF primary inactive and FBW7 act inactive.
For COc1ccccc1OCCN1CCN(C)CC1 the results were TEAD-YAP block inactive, GPR151 ag inactive, MITF primary 72.6, FBW7 act inactive, MITF inh conf inactive and AS interf ctr inactive.
For CCOC(=O)C(=O)Nc1sc(C(=O)N2CCOCC2)c(C)c1C#N the results were TEAD-YAP block inactive, GPR151 ag inactive, MITF primary 71, FBW7 act inactive, MITF inh conf inactive and AS interf ctr inactive.
CC1CCC(N2CCN(Cc3ccc([N+](=O)[O-])cc3)CC2)CC1 (stereo not given) was read as TEAD-YAP block inactive, GPR151 ag inactive, MITF primary 65.3, FBW7 act inactive, MITF inh conf inactive and AS interf ctr inactive.
For COc1ccc(-c2cc(C(=O)O)c3ccccc3n2)cc1 the results were TEAD-YAP block inactive, GPR151 ag inactive, MITF primary inactive and FBW7 act inactive.
Screening CC(=O)O[C@H]1CCC2(C)C3=C(CCC2C1(C)C)[C@]1(C)CCC(C(C)CCC=C(C)C)[C@@]1(C)CC3 (stereo not given in full) returned TEAD-YAP block inactive, GPR151 ag inactive, MITF primary inactive and FBW7 act inactive.
`COc1ccccc1CNC(=O)CN(C)S(=O)(=O)c1ccc2c(c1)C(C)(C)C(=O)N2C` gave TEAD-YAP block inactive, GPR151 ag inactive, MITF primary inactive and FBW7 act inactive.
`CC(C)(C)CN1CCc2nnc(CNC(=O)c3cccc(F)c3)n2CC1` gave TEAD-YAP block inactive, GPR151 ag inactive, MITF primary inactive and FBW7 act inactive.
For O=C(Nn1c(=S)[nH]c2ccccc2c1=O)c1ccc(Br)cc1 the results were TEAD-YAP block inactive, GPR151 ag inactive, MITF primary inactive and FBW7 act inactive.
COc1ccccc1/C=C1\N=C(c2ccccc2C)OC1=O was read as TEAD-YAP block inactive, GPR151 ag inactive, MITF primary inactive and FBW7 act inactive.
`CCOc1cc(CN2CCN(S(C)(=O)=O)CC2)ccc1OC` gave TEAD-YAP block inactive, GPR151 ag inactive, MITF primary 55, FBW7 act inactive, MITF inh conf inactive and AS interf ctr inactive.
`COc1cc(CN2CCN(Cc3cccc(C)c3)CC2)c([N+](=O)[O-])cc1OC` gave TEAD-YAP block inactive, GPR151 ag inactive, MITF primary 73, FBW7 act inactive, MITF inh conf inactive and AS interf ctr inactive.
`O=C(NC1CCN(S(=O)(=O)c2ccccc2C(F)(F)F)CC1)c1ccco1` gave TEAD-YAP block inactive, GPR151 ag inactive, MITF primary 77, FBW7 act inactive, MITF inh conf inactive and AS interf ctr inactive.
CC1(C)CCCC2=C1CC(C(=O)O)C(C(=O)N1CCCCC1)C2 (stereo not given) was read as TEAD-YAP block inactive, GPR151 ag inactive, MITF primary 85, FBW7 act inactive, MITF inh conf inactive and AS interf ctr inactive.
For CCC(C)NCCOCCOc1ccc(Cl)c(Cl)c1 (stereo not given) the results were TEAD-YAP block inactive, GPR151 ag inactive, MITF primary 66.5, FBW7 act inactive, MITF inh conf inactive and AS interf ctr inactive.
COc1cccc(C(=O)N2CCC(N3CC(C)CC(C)C3)CC2)c1 (stereo not given) was read as TEAD-YAP block inactive, GPR151 ag inactive, MITF primary 60.8, FBW7 act inactive, MITF inh conf inactive and AS interf ctr inactive.
`CC(Cc1ccco1)NC(=O)c1nc2ccccc2s1` (stereo not given) gave TEAD-YAP block inactive, GPR151 ag inactive, MITF primary inactive and FBW7 act inactive.
`Fc1ccccc1CN1CCN(Cc2cccc(Oc3ccccc3)c2)CC1` gave TEAD-YAP block inactive, GPR151 ag inactive, MITF primary 71.8, FBW7 act inactive, MITF inh conf inactive and AS interf ctr inactive.
For OCCCNc1ccc2ncc(-c3ccccc3Cl)n2n1 the results were TEAD-YAP block inactive, GPR151 ag inactive, MITF primary 85, FBW7 act inactive, MITF inh conf inactive and AS interf ctr inactive.

Source: PubChem BioAssay (The Scripps Research Institute Molecular Screening Center)
